Structures are written as SMILES. Screen size: about 24,000 compounds; about 1,200 (5%) were called active. About 2% were inconclusive and are not listed. These entries were drawn from the full list. Values without a mark were called inactive. How the calls were made is not given here.

The nature of this experiment: Mycobacterium tuberculosis H37Rv growth inhibition, putative kinase inhibitor library, confirmatory dose response (AID 2842).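 Further: bacteria incubated one week before Alamar blue readout; 0% = bacteria only wells and 100% = bacteria with high antibiotic.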 The note with it: M. tuberculosis H37Rv growth inhibition; CC50: measured here: Vero cell cytotoxicity; inhibition: active compounds read high.
In the case of `COc1ccc(OC)c(-c2nnc(NC(=O)C(C)Sc3ccccc3)s2)c1` (stereo not given), the inhibition is -0.69%. For `COc1ccc(Nc2nc(N3CCN(c4cccc(Cl)c4)CC3)nc3nccnc23)cc1`, the inhibition was 9.83%. As for `CCN(CC)CCCNc1ncnc2sc3c(c12)CC(C)CC3` (stereo not given), the inhibition was 5.59%. For the compound `COc1cc(C(=O)NC(=S)Nc2cccc3c2C(=O)NC3=O)cc(OC)c1OC`, the inhibition was -8.66%. The result for `Cn1c(=O)c2c(nc(SCCN3CCOCC3)n2Cc2ccccc2)n(C)c1=O` reads 0.8%. Regarding `COc1ccc(C(=O)c2cn(CC(=O)Nc3ccc(F)cc3)c3ccc(F)cc3c2=O)cc1`, the inhibition was 9.54%.

As for `CC1(C)Cc2c(sc(NC(=O)/C=C/c3ccccc3)c2C#N)C(C)(C)N1`, the inhibition is -4.69%.

On to `COc1ccc(CC(=O)NCCc2cc3ccc(C)cc3[nH]c2=O)cc1OC`, for which the inhibition is 11.1%. On to `CC1(C)COc2ccc(NC(=O)Cc3cccs3)cc2NC1=O`, for which the inhibition is 6.11%. With `CCS(=O)(=O)c1cccc(C(=O)Nc2sc(C)c(C)c2C(=O)NC)c1`, the inhibition is -4.86%.

Take `CCOC(=O)N1CCN(C(=O)COc2cccc3c2CCN(CC)C3=O)CC1`: the inhibition was -2.11%. Consider `Cn1c(Cn2c(=O)sc3ccccc32)nnc1SCC(=O)Nc1ccc2c(c1)OCO2`, for which the inhibition is -4.61%. As for `CC(C)N1CCc2c(sc(NC(=O)c3ccccc3Oc3ccccc3)c2C(N)=O)C1`, the inhibition is 81.6%. As to `COC(=O)c1c(NC(=O)c2ccccc2)sc2c1CC(C)(C)NC2(C)C`, the inhibition was 16.8%. Take `Cc1ccc(NC(=O)CSc2nccn(-c3ccc(F)cc3)c2=O)c(C)c1`: the inhibition was -11.8%. In the case of `CNC(=O)C(=O)c1c[nH]c2ccccc12`, the inhibition was 4.99%. `CC1CCCCN1c1ncnc(N)c1[N+](=O)[O-]` (stereo not given): the inhibition is 1.66%. On to `CC1(C)Cc2c(sc(NC(=O)c3cccc(F)c3)c2C#N)C(C)(C)N1`, for which the inhibition was -10.1%. For `Cc1nnc(SCc2ccc([N+](=O)[O-])cc2)n(N)c1=O`, the inhibition was 1.18%. On to `O=C1/C(=C/c2ccc(Br)cc2)Oc2cc(O)ccc21`, for which the inhibition is 8.31%. In the case of `COc1ccc(CNc2nc3c(-c4ccc(Cl)cc4)nnn3c3ccccc23)cc1`, the inhibition is 4.87%. With `O=C(Nc1nc2c(cc3c4c(cccc42)CC3)s1)C(c1ccccc1)c1ccccc1` the figure was 10.3%; with `Cc1cc(OC(=O)C23CC4CC(CC(C4)C2)C3)c([N+](=O)[O-])c(=O)[nH]1`, 2.01%; with `C=CCn1c(N(C)C)nc2c1c(=O)[nH]c(=O)n2C`, -2.63%. Turning to `CCOc1ccccc1NC(=O)c1oc2ccccc2c1NC(=O)COc1ccccc1`, the inhibition was 10.5%.

In the case of `COc1ccc(Cn2cc(C(=O)c3ccc(Cl)cc3)c(=O)c3cc4c(cc32)OCCO4)cc1`, the inhibition was 14.9%. Turning to `CCOc1ccc(C(=O)Nc2c3c(nn2C(C)(C)C)CS(=O)C3)cc1` (stereo not given), the inhibition is 6.89%.

Consider `CCCC(=O)Nc1nnc(-c2cccc(C)c2)s1`, for which the inhibition is 5.77%.

For the compound `COC(=O)c1ccc(NC(=O)CSc2nnc(C)c(=O)n2N)cc1`, the inhibition is 6.15%. Take `Cc1ccc(NC(=O)CSc2nnc(CCC(=O)O)c(=O)[nH]2)cc1C`: the inhibition is -8.56%.

For the compound `O=c1cnnc(N/N=C/c2ccc(O)cc2O)[nH]1`, the inhibition was 45.3%. Take `O=C1C(=O)N(CCCN2CCOCC2)C(c2cccc(F)c2)/C1=C(\O)c1ccncc1` (stereo not given): the inhibition is -3.95%. On to `CCOc1ccc(N2CC(NC(=O)Nc3cccc(C)n3)CC2=O)cc1` (stereo not given), for which the inhibition is 8.06%. On to `O=S(=O)(Nc1cc(Sc2ncn[nH]2)c(O)c2ccccc12)c1ccc(F)cc1`, for which the inhibition is -6.45%. Regarding `COc1ccccc1NC(=O)CCCN1C(=O)c2cccc3cccc(c23)C1=O`, the inhibition was 16.8%. With `COc1ccccc1NC(=O)c1oc2ccccc2c1NC(=O)c1ccc(Cl)c([N+](=O)[O-])c1`, the inhibition is 3.99%. Turning to `COc1ccc(OCC(=O)N/N=C/c2ccccc2O)cc1`, the inhibition is -13%. With `O=C(/C=C/c1cccs1)Nc1nncs1` the figure was -2.33%; with `COc1cccc2c1OC(c1ccncc1)N1N=C(c3cc(C)ccc3O)CC21` (stereo not given), 0.62%. With `Cc1ccccc1NC(=O)CSc1nnc(Cn2c(=O)sc3ccccc32)n1C` the figure was -1.23%; with `COc1ccc(-n2c(=O)[nH]c3c(C(N)=O)nc(-c4ccncc4)nc32)cc1`, 1.06%; with `CC(C)c1nnc(SCc2c(Cl)ccc(Cl)c2Cl)n1N`, -13.8%. On to `O=C(Nc1ccc2c(c1)OCO2)c1cnc2n(c1=O)CCS2`, for which the inhibition was 0.45%. Regarding `Cc1nnc(NC(=O)CSc2nc3c(c(=O)n2-c2ccccc2)SCC3)s1`, the inhibition was -2.21%. As to `Cc1oc2c(CN3CCN(C)CC3)c(O)ccc2c(=O)c1-c1nc2ccccc2s1`, the inhibition was -15.1%. On to `Cc1ccc(CSc2nc3c([nH]2)c(=O)n(C)c(=O)n3C)cc1`, for which the inhibition is 6.64%. With `NC(=O)c1oc2ccccc2c1NC(=O)c1ccc(Cl)s1` the figure was 14.6%; with `Nc1nc(SCC(=O)Nc2ccc(F)cc2F)[nH]c(=O)c1NC(=O)c1ccc(Br)cc1`, -9.37%; with `Cc1cc2nnc(SCC(=O)Nc3ccccc3)n2c2ccccc12`, 0.4%.

For the compound `COc1cccc(NC(=O)Nc2nc3c(s2)C(=O)CC(C)(C)C3)c1`, the inhibition is 8.4%.

For the compound `CCN(c1ncnc(N)c1[N+](=O)[O-])C1CCCCC1`, the inhibition was 5.41%. As to `COc1ccc(NC(=O)CSc2nnc3ccc(-c4ccncc4)nn23)cc1`, the inhibition was -9.39%. Consider `O=C(CSc1nnc2[nH]c(=O)ccn12)Nc1ccc([N+](=O)[O-])cc1`, for which the inhibition is -13.1%.

With `CN(CCC#N)c1ccc(C=C2C(=O)NC(=S)NC2=O)cc1`, the inhibition was 5.58%. Regarding `COC(=O)C1=C(C)NC(=O)NC1c1ccc(Cl)cc1` (stereo not given), the inhibition is 1.95%.

With `CC(C)CCSc1nc2c(c(=O)[nH]c(=O)n2C)n1CC(O)COc1ccc(Cl)cc1` (stereo not given), the inhibition was 21.4%. `COc1cccc(N2CC(C)Cn3c2nc2c3c(=O)[nH]c(=O)n2C)c1` (stereo not given): the inhibition is 0.57%.

Regarding `CC1Cc2nc(SCc3ccccn3)n(-c3ccc(F)cc3)c(=O)c2S1` (stereo not given), the inhibition is 20%. Regarding `Cc1cccc(-n2ccnc2SCC(=O)Nc2nc3ccccc3s2)c1C`, the inhibition was 4.43%. With `CCOc1ccc(/C(O)=C2\C(=O)C(=O)N(CCCn3ccnc3)C2c2ccc(F)cc2)cc1Cl` (stereo not given) the figure was -17.6%; with `CSc1ccc2nc(Nc3ccc(F)cc3F)sc2c1`, 8.52%; with `C=CCOC(=O)C1=C(C)Nc2[nH]c(=O)[nH]c(=O)c2C1c1ccc(Cl)c(Cl)c1` (stereo not given), -6.17%. Consider `Nc1nc(SCC(=O)N2CCCCCC2)[nH]c(=O)c1NC(=O)c1ccco1`, for which the inhibition is -18.5%. Regarding `O=C(Nc1nc(-c2ccc(Cl)cc2Cl)cs1)c1ccc2c(c1)OCCO2`, the inhibition was 0.34%. Take `CC1=C(C(=O)Nc2ccc(Cl)cc2)C(c2ccccc2Cl)C(C#N)=C(SCC(N)=O)N1` (stereo not given): the inhibition was 71.6%.

As for `Cc1nc2sc(C(N)=O)c(N)c2c(-c2ccccc2)c1C(=O)Nc1ccccc1`, the inhibition was 1.79%. As for `CCOC(=O)c1cnc2ccc(OCC)cc2c1Nc1cccc(Cl)c1C`, the inhibition was -5.22%.

For `COc1ccc(-n2c(=O)[nH]cc(C(=O)Nc3ccc4c(c3)OCO4)c2=O)cc1OC`, the inhibition was 1.59%. Consider `Cc1ccccc1NC(=O)Cc1csc(NS(=O)(=O)c2ccc(Cl)cc2)n1`, for which the inhibition is -5.2%. With `Cc1ccnc(NC(=O)NC2CC(=O)N(c3ccc(F)cc3)C2)c1` (stereo not given), the inhibition was 11.3%. The result for `CCOC(=O)c1oc2ccccc2c1NC(=O)c1ccc(F)c(F)c1` reads 3.18%. As to `CC1CCc2c(sc(NC(=O)c3ccc4ccccc4c3)c2C#N)C1` (stereo not given), the inhibition is 1.23%.

For `CCCCCCCNC(=O)c1c(N)n(/N=C/c2ccco2)c2nc3ccccc3nc12`, the inhibition was -9.39%. With `O=C(O)COc1ccccc1/C=C1/SC(=S)N(NC(=O)c2ccco2)C1=O` the figure was -1.98%; with `CNC(=O)c1c(NC(=O)CC2SC(=O)NC2=O)sc2c1CCCC2` (stereo not given), -3.54%; with `Cc1ccc(C(=O)Nc2cc(C)c3c(=O)oc4ccccc4c3n2)cc1[N+](=O)[O-]`, -2.97%. The result for `O=C(CN1N=NC2C(=O)N(c3ccc(Cl)cc3)C(=O)C21)Nc1ccccc1Cl` (stereo not given) reads 0.65%; that for `COc1ccc(NC(=O)C2=C(C)Nc3ncnn3C2c2ccc(C#N)cc2)cc1` (stereo not given), -1.94%; that for `COc1ccc(/C(O)=C2\C(=O)C(=O)N(CCCn3ccnc3)C2c2cccc(F)c2)cc1Cl` (stereo not given), -11.8%. Take `O=C(CSc1nc2c(c(=O)n1-c1ccc(Cl)cc1)SCC2)Nc1ccc2c(c1)OCO2`: the inhibition was -11.7%. In the case of `Cn1c(SCC(=O)N2CCOCC2)nnc1-c1c[nH]c2ccccc12`, the inhibition was -12.7%.

With `O=C(Nc1nnc(-c2ccc(F)cc2)s1)c1ccccc1`, the inhibition was 8.84%. Turning to `CCN1CCN(c2nc(Nc3ccc(OC)cc3)c3nccnc3n2)CC1`, the inhibition was -0.8%. The result for `CCc1ccc(NC(=O)CSc2nc(-c3cccs3)nc3c2c(=O)n(C)c(=O)n3C)cc1` reads -5.83%; that for `CCOc1ccc(C(=O)Nc2nnc(C34CC5CC(CC(C5)C3)C4)s2)cc1`, 9.95%. With `COc1ccc(CCNC(=O)C(=O)NCC(c2ccco2)N2CCc3ccccc32)cc1` (stereo not given) the figure was -2.72%. Consider `CSc1ccc2nc(Nc3cc(C)ccc3C)sc2c1`, for which the inhibition was 13.8%.

In the case of `COc1cc(CN2CCNC(=O)C2CC(=O)O)cc(OC)c1` (stereo not given), the inhibition is -0.59%. With `COCCOC(=O)C1=C(C)NC(=O)NC1c1ccc(OC)cc1` (stereo not given) the figure was -0.33%. For `COC(=O)c1ccc(CSc2nnc3[nH]c(=O)c(C)c(C)n23)o1`, the inhibition was -3.33%.

As a reminder, the inhibition is the drop in the measured response relative to a control, in per cent.

The values above are taken from PubChem BioAssay AID2842 (Southern Research Institute, 2010).
